This is part of a sample that, as a whole, favours compounds with a hit. Of some 83,000 tested, about 20% had one in any assay.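 Method: cells in 96-well plates; compound added at one concentration; 48 h incubation; percent growth measured; values under 10 scored active.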 A number with no mark means an inactive call. Activity calls are given as the source filed them.
System: MDA-MB-468 breast
Test: NCI-60 one-dose screen, 48 h (100 = growth as untreated, 0 = no growth, -100 = all killed)
Details: 10 µM unless noted

| Compound | growth |
| --- | --- |
| Cc1ccc2c(n1)C(=O)C(Oc1ccc(F)cc1)=CC2=O | 87.7% |
| O=C(CCC(=O)N/N=C/c1ccccc1O)N/N=C/c1ccccc1O | 62.8% |
| COc1cc2c(c(OC)c1OC)C(=O)CC(c1cccc(NC(=O)c3ccc(Br)cc3)c1)O2 (stereo not given) | 12.1% |
| Cc1cc(-c2ccc(Cl)cc2)n(Cc2nnc(SCC(=O)Nc3ccc(S(N)(=O)=O)cc3)n2C2CCCCC2)n1 | 117% |
| COc1ccc(-c2cc(/C=C3\C(=O)Nc4cc(Cl)ccc43)[nH]n2)cc1OC | 65.5% |
| COc1ccc(-c2nc3ccccc3n3cccc23)cc1 | 112% |
| CN1CCC2(CC1)NC(=O)c1c(c3ccc(Cl)c(Cl)c3n1C)C2C#N (stereo not given) | 9.36% (active) |
| COc1cc(C(=O)/C=C/c2cc(-c3ccc4c(c3)OCO4)n[nH]2)cc(OC)c1OC | 29.1% |
| COc1ccc2c(c1)C(=O)c1c-2c(OCCCN(C)C)nc2cc(Br)ccc12 | 67.5% |
| Cn1cc(-c2nc(-c3c[nH]c4ncccc34)cs2)c2cc(Cl)ccc21 | -3.54% (active) |
| CCOC(=O)C1=C(C)N=c2s/c(=C\c3cc(Cl)ccc3O)c(=O)n2C1c1ccc(OC)cc1 (stereo not given) | 94.8% |
| COc1ccc(-c2ccc(C)n2-c2ccc(-c3nc4cc(Cl)ccc4s3)cc2)cc1 | -30.7% (active) |
| COc1cc(CN(c2ccc(C)cc2)C2OC(=O)c3ccccc32)cc(OC)c1OC (stereo not given) | 25% |
| COC(=O)/C(=C\c1c(-c2ccccc2)[nH]c2ccccc12)S(C)(=O)=O | 36.3% |
| CCN1CCN(CCNc2nccc(-c3c(-c4ccc(F)c(OC)c4)nc4sccn34)n2)S1(=O)=O | 80.1% |
| Oc1ccc(-c2nc3ccc4[nH]ncc4c3c3c2CCCC3)c(F)c1 | 18.2% |
| N#Cc1c(NC(=O)c2cccc(C(F)(F)F)c2F)sc2c1CCC(=O)C2 | -32% (active) |
| COc1ccccc1NC(=O)c1sc2nc3c(cc2c1N)C(=O)CCC3 | 23.4% |
| COc1cccc(-c2nnc(N)o2)c1 | 90.3% |
| CCC(C)N(c1ccc(Cl)cc1)c1nc(-c2ccc(Br)cc2)cs1 (stereo not given) | 95.7% |
| CCS(=O)(=O)CCCl | 101% |
| COc1ccc(-c2ccc3ncc4c(c3c2)n(-c2ccc(N3CCNCC3)c(C(F)(F)F)c2)c(=O)n4C)cn1 | -87% (active) |
| COc1cc(/C=C2\CCC/C(=C\c3cc(CN4CCOCC4)c(O)c(OC)c3)C2=O)cc(CN2CCOCC2)c1O | 31.5% |
| S=c1cnc2ccccc2[nH]1 | 108% |
| O=S(O)c1cc(Cl)cc(Cl)c1OCc1ccccc1 | 84% |
